Measurements: the supplement of paper PMC4466140

B1: unnamed (peptide)
chain: KRKRRLPVSEDTNTK

Target: AgAbp1
Test: SPOT peptide array binding signal intensity (averaged, normalized) (arbitrary units (background-subtracted, floor 0; scale differs between SH3 domains)); higher = stronger binding of the SH3 domain to the peptide
Protocol: (§1)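 GST-tagged SH3 domains from S. cerevisiae (Sc), A. gossypii (Ag), C. albicans (Ca) and S. pombe (Sp) were incubated at 10 ug/ml overnight at 4 C on cellulose SPOT membranes carrying 292 synthetic 15-mer peptides mined from the S. cerevisiae proteome (cysteines replaced by serines). Binding was detected with anti-GST antibody, HRP secondary and chemiluminescence, quantified with Genespotter, and reported as normalized spot intensities averaged over biological replicates.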

| Binder | SPOT peptide array binding signal intensity |
| --- | --- |
| B1 | 42.5 |

Target: AgBbc1
Test: as above
Protocol: as §1

| Binder | SPOT peptide array binding signal intensity |
| --- | --- |
| B1 | 25 |

Target: AgBem1-D1
Test: as above
Protocol: as §1

| Binder | SPOT peptide array binding signal intensity |
| --- | --- |
| B1 | 322 |

Target: AgBzz1-D1
Test: as above
Protocol: as §1

| Binder | SPOT peptide array binding signal intensity |
| --- | --- |
| B1 | 26.5 |

Target: AgBzz1-D2
Test: as above
Protocol: as §1

| Binder | SPOT peptide array binding signal intensity |
| --- | --- |
| B1 | 47.5 |

Target: AgCyk3
Test: as above
Protocol: as §1

| Binder | SPOT peptide array binding signal intensity |
| --- | --- |
| B1 | 1 |

Target: AgFus1
Test: as above
Protocol: as §1

| Binder | SPOT peptide array binding signal intensity |
| --- | --- |
| B1 | 519 |

Target: AgHof1
Test: as above
Protocol: as §1

| Binder | SPOT peptide array binding signal intensity |
| --- | --- |
| B1 | 87 |

Target: AgHse1
Test: as above
Protocol: as §1

| Binder | SPOT peptide array binding signal intensity |
| --- | --- |
| B1 | 656 |

Target: AgLsb1
Test: as above
Protocol: as §1

| Binder | SPOT peptide array binding signal intensity |
| --- | --- |
| B1 | 1.5 |

Target: AgLsb4
Test: as above
Protocol: as §1

| Binder | SPOT peptide array binding signal intensity |
| --- | --- |
| B1 | 46.5 |

Target: AgMyo5
Test: as above
Protocol: as §1

| Binder | SPOT peptide array binding signal intensity |
| --- | --- |
| B1 | 1.5 |

Target: AgNbp2
Test: as above
Protocol: as §1

| Binder | SPOT peptide array binding signal intensity |
| --- | --- |
| B1 | 213 |

Target: AgRvs167
Test: as above
Protocol: as §1

| Binder | SPOT peptide array binding signal intensity |
| --- | --- |
| B1 | 3.5 |

Target: AgSho1
Test: as above
Protocol: as §1

| Binder | SPOT peptide array binding signal intensity |
| --- | --- |
| B1 | 53 |

Target: AgSla1-D1-D2
Test: as above
Protocol: as §1

| Binder | SPOT peptide array binding signal intensity |
| --- | --- |
| B1 | 25.5 |

Target: AgSla1-D3
Test: as above
Protocol: as §1

| Binder | SPOT peptide array binding signal intensity |
| --- | --- |
| B1 | 7 |

Target: CaAbp1-D1
Test: as above
Protocol: as §1

| Binder | SPOT peptide array binding signal intensity |
| --- | --- |
| B1 | 514 |

Target: CaAbp1-D2
Test: as above
Protocol: as §1

| Binder | SPOT peptide array binding signal intensity |
| --- | --- |
| B1 | 626 |

Target: CaBbc1
Test: as above
Protocol: as §1

| Binder | SPOT peptide array binding signal intensity |
| --- | --- |
| B1 | 97 |

Target: CaBem1-D1
Test: as above
Protocol: as §1

| Binder | SPOT peptide array binding signal intensity |
| --- | --- |
| B1 | 3 |

Target: CaBzz1-D1
Test: as above
Protocol: as §1

| Binder | SPOT peptide array binding signal intensity |
| --- | --- |
| B1 | 85 |

Target: CaBzz1-D2
Test: as above
Protocol: as §1

| Binder | SPOT peptide array binding signal intensity |
| --- | --- |
| B1 | 69.8 |

Target: CaCyk3
Test: as above
Protocol: as §1

| Binder | SPOT peptide array binding signal intensity |
| --- | --- |
| B1 | 24 |

Target: CaFus1
Test: as above
Protocol: as §1

| Binder | SPOT peptide array binding signal intensity |
| --- | --- |
| B1 | 1030 |

Target: CaHof1
Test: as above
Protocol: as §1

| Binder | SPOT peptide array binding signal intensity |
| --- | --- |
| B1 | 0.5 |

Target: CaHse1
Test: as above
Protocol: as §1

| Binder | SPOT peptide array binding signal intensity |
| --- | --- |
| B1 | 49 |

Target: CaLsb1
Test: as above
Protocol: as §1

| Binder | SPOT peptide array binding signal intensity |
| --- | --- |
| B1 | 0.75 |

Target: CaLsb4
Test: as above
Protocol: as §1

| Binder | SPOT peptide array binding signal intensity |
| --- | --- |
| B1 | 154 |

Target: CaMyo5
Test: as above
Protocol: as §1

| Binder | SPOT peptide array binding signal intensity |
| --- | --- |
| B1 | 3 |

Target: CaNbp2
Test: as above
Protocol: as §1

| Binder | SPOT peptide array binding signal intensity |
| --- | --- |
| B1 | 255 |

Target: CaRvs167
Test: as above
Protocol: as §1

| Binder | SPOT peptide array binding signal intensity |
| --- | --- |
| B1 | 8.67 |

Target: CaRvs167-3
Test: as above
Protocol: as §1

| Binder | SPOT peptide array binding signal intensity |
| --- | --- |
| B1 | 9.75 |

Target: CaSho1
Test: as above
Protocol: as §1

| Binder | SPOT peptide array binding signal intensity |
| --- | --- |
| B1 | 288 |

Target: CaSla1-D1-D2
Test: as above
Protocol: as §1

| Binder | SPOT peptide array binding signal intensity |
| --- | --- |
| B1 | 8 |

Target: CaSla1-D3
Test: as above
Protocol: as §1

| Binder | SPOT peptide array binding signal intensity |
| --- | --- |
| B1 | 8.75 |

Target: ScAbp1
Test: as above
Protocol: as §1

| Binder | SPOT peptide array binding signal intensity |
| --- | --- |
| B1 | 30 |

Target: ScBbc1
Test: as above
Protocol: as §1

| Binder | SPOT peptide array binding signal intensity |
| --- | --- |
| B1 | 30 |

Target: ScBem1-D1
Test: as above
Protocol: as §1

| Binder | SPOT peptide array binding signal intensity |
| --- | --- |
| B1 | 183 |

Target: ScBzz1-D1
Test: as above
Protocol: as §1

| Binder | SPOT peptide array binding signal intensity |
| --- | --- |
| B1 | 15.5 |

Target: ScBzz1-D2
Test: as above
Protocol: as §1

| Binder | SPOT peptide array binding signal intensity |
| --- | --- |
| B1 | 16.5 |

Target: ScCyk3
Test: as above
Protocol: as §1

| Binder | SPOT peptide array binding signal intensity |
| --- | --- |
| B1 | 143 |

Target: ScFus1
Test: as above
Protocol: as §1

| Binder | SPOT peptide array binding signal intensity |
| --- | --- |
| B1 | 298 |

Target: ScHof1
Test: as above
Protocol: as §1

| Binder | SPOT peptide array binding signal intensity |
| --- | --- |
| B1 | 3.5 |

Target: ScHse1
Test: as above
Protocol: as §1

| Binder | SPOT peptide array binding signal intensity |
| --- | --- |
| B1 | 1340 |

Target: ScLsb1
Test: as above
Protocol: as §1

| Binder | SPOT peptide array binding signal intensity |
| --- | --- |
| B1 | 1.5 |

Target: ScLsb2
Test: as above
Protocol: as §1

| Binder | SPOT peptide array binding signal intensity |
| --- | --- |
| B1 | 11 |

Target: ScLsb3
Test: as above
Protocol: as §1

| Binder | SPOT peptide array binding signal intensity |
| --- | --- |
| B1 | 562 |

Target: ScLsb4
Test: as above
Protocol: as §1

| Binder | SPOT peptide array binding signal intensity |
| --- | --- |
| B1 | 16 |

Target: ScMyo3
Test: as above
Protocol: as §1

| Binder | SPOT peptide array binding signal intensity |
| --- | --- |
| B1 | 5.75 |

Target: ScMyo5
Test: as above
Protocol: as §1

| Binder | SPOT peptide array binding signal intensity |
| --- | --- |
| B1 | 6.75 |

Target: ScNbp2
Test: as above
Protocol: as §1

| Binder | SPOT peptide array binding signal intensity |
| --- | --- |
| B1 | 210 |

Target: ScPex13
Test: as above
Protocol: as §1

| Binder | SPOT peptide array binding signal intensity |
| --- | --- |
| B1 | 0.5 |

Target: ScRvs167
Test: as above
Protocol: as §1

| Binder | SPOT peptide array binding signal intensity |
| --- | --- |
| B1 | 16.3 |

Target: ScSho1
Test: as above
Protocol: as §1

| Binder | SPOT peptide array binding signal intensity |
| --- | --- |
| B1 | 808 |

Target: ScSla1-D1-D2
Test: as above
Protocol: as §1

| Binder | SPOT peptide array binding signal intensity |
| --- | --- |
| B1 | 261 |

Target: ScSla1-D3
Test: as above
Protocol: as §1

| Binder | SPOT peptide array binding signal intensity |
| --- | --- |
| B1 | 103 |

Target: SpAbp1-D1
Test: as above
Protocol: as §1

| Binder | SPOT peptide array binding signal intensity |
| --- | --- |
| B1 | 214 |

Target: SpBbc1
Test: as above
Protocol: as §1

| Binder | SPOT peptide array binding signal intensity |
| --- | --- |
| B1 | 3 |

Target: SpBzz1-D1
Test: as above
Protocol: as §1

| Binder | SPOT peptide array binding signal intensity |
| --- | --- |
| B1 | 40 |

Target: SpBzz1-D2
Test: as above
Protocol: as §1

| Binder | SPOT peptide array binding signal intensity |
| --- | --- |
| B1 | ≤ 0 |

Target: SpCyk3
Test: as above
Protocol: as §1

| Binder | SPOT peptide array binding signal intensity |
| --- | --- |
| B1 | 6.5 |

Target: SpHof1
Test: as above
Protocol: as §1

| Binder | SPOT peptide array binding signal intensity |
| --- | --- |
| B1 | 150 |

Target: SpHof1-2
Test: as above
Protocol: as §1

| Binder | SPOT peptide array binding signal intensity |
| --- | --- |
| B1 | 12 |

Target: SpHof1-3
Test: as above
Protocol: as §1

| Binder | SPOT peptide array binding signal intensity |
| --- | --- |
| B1 | 602 |

Target: SpHse1
Test: as above
Protocol: as §1

| Binder | SPOT peptide array binding signal intensity |
| --- | --- |
| B1 | 391 |

Target: SpLsb1
Test: as above
Protocol: as §1

| Binder | SPOT peptide array binding signal intensity |
| --- | --- |
| B1 | 5.75 |

Target: SpLsb4
Test: as above
Protocol: as §1

| Binder | SPOT peptide array binding signal intensity |
| --- | --- |
| B1 | 268 |

Target: SpMyo1
Test: as above
Protocol: as §1

| Binder | SPOT peptide array binding signal intensity |
| --- | --- |
| B1 | 3.5 |

Target: SpNbp2
Test: as above
Protocol: as §1

| Binder | SPOT peptide array binding signal intensity |
| --- | --- |
| B1 | 331 |

Target: SpPex13
Test: as above
Protocol: as §1

| Binder | SPOT peptide array binding signal intensity |
| --- | --- |
| B1 | 8.5 |

Target: SpRvs167
Test: as above
Protocol: as §1

| Binder | SPOT peptide array binding signal intensity |
| --- | --- |
| B1 | 2.83 |

Target: SpSla1-D1-D2
Test: as above
Protocol: as §1

| Binder | SPOT peptide array binding signal intensity |
| --- | --- |
| B1 | ≤ 0 |

Target: SpSla1-D3
Test: as above
Protocol: as §1

| Binder | SPOT peptide array binding signal intensity |
| --- | --- |
| B1 | 6 |
